Eleven compounds from ChEMBL document CHEMBL3988442, “University of Dundee, Small-Polar-MMV Screening Library” (2021) can be followed below.

For some of these results: Results with a measured potency or affinity are listed apart.

Parameters in all cases: scale not given: direction of the effect not stated beside the values
Experiment [1] addresses Protein translocase subunit SecA (Escherichia coli (strain K12)) (UniProt P10408). In words: Assay to Identify E. coli SecA ATPase Inhibitors. Type of experiment: functional. The conditions noted are these: 30 µM.
Experiment [2] concerns the target T1, Ubiquitin-activating enzyme e1, putative (Leishmania donovani (strain BPK282A1)) (UniProt E9BSI1).
T1 sequence (whole entry): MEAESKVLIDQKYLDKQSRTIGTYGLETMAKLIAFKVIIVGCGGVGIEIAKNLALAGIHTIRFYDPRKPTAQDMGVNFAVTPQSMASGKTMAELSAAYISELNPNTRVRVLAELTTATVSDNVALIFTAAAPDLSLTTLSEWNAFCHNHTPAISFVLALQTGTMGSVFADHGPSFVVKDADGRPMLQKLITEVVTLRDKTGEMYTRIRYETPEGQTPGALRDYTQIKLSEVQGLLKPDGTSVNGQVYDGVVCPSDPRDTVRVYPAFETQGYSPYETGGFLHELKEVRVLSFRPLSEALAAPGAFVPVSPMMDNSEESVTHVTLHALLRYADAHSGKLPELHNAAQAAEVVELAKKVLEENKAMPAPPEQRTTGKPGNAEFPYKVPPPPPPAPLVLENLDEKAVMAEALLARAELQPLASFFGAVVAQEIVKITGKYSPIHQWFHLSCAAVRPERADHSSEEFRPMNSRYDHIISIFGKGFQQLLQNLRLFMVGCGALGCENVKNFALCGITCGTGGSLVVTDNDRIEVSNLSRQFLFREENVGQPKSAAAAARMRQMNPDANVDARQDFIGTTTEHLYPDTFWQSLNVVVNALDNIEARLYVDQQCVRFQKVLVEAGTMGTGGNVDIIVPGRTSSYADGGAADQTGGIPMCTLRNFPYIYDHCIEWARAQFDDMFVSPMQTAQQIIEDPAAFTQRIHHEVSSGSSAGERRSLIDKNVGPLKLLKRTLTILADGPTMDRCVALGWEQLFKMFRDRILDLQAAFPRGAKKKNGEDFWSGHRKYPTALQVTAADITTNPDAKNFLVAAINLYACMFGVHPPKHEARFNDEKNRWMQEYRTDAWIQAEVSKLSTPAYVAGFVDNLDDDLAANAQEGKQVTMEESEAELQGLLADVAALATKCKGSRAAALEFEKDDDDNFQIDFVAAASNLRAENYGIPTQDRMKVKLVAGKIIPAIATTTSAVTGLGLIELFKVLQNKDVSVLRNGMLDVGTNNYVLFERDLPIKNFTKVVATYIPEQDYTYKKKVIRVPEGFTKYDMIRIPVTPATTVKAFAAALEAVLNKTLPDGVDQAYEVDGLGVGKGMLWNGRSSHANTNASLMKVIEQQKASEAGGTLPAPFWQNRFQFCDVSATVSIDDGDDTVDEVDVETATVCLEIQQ
In words: Leishmania donovani Ubiquitin Activating Enzyme (LdE1). In kind it is functional. The conditions noted are these: 30 µM.

The target of experiment [3] is AMP-activated protein kinase, AMPK (Homo sapiens) (UniProt P54646+O43741+P54619+Q9UGJ0+Q9Y478+Q13131+Q9UGI9). In words: AMP-dependent Kinase enzyme assay. An in vitro enzyme assay that detects ADP turnover that is directly proportional to AMPK activity. This uses naive AMPK that is activated during the assay with MK-8722. In kind it is functional. The conditions noted are these: 30 µM.

In experiment [4] the target is Sialic acid-binding Ig-like lectin 9 (Homo sapiens) (UniProt Q9Y336). Put plainly: Hs-Siglec9 ALPHAscreen SOP 20170721. As to conditions: 10 µM. On the technique in general: Bead proximity is the source of the signal in Alpha formats.
Experiment [5] concerns Trypanosoma cruzi. Put plainly: Trypanosoma cruzi phosphomannomutase and mannose-1-phosphate guanylyltransferase assay. In kind it is functional. The conditions noted are these: 10 µM.
Experiment [6] has as its target T2, Arginase-2, mitochondrial (Homo sapiens) (UniProt P78540).
T2 sequence (whole entry): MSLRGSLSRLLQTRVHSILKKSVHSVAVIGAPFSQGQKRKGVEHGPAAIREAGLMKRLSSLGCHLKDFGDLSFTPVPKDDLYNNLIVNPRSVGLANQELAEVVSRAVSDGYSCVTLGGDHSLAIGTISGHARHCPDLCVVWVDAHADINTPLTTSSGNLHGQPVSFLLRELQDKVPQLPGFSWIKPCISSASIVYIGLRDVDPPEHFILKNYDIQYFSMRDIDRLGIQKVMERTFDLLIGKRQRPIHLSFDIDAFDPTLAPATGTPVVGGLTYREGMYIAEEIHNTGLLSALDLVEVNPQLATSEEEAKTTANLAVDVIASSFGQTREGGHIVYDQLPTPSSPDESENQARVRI
In words: in vitro enzyme assay to detect the production of urea directly proportional to the activity of Arginase II. Note: in the data most compounds retested in dose-response had high values. Type of experiment: functional. As to conditions: 33.3 µM.

Experiment [7] addresses T3, Proteasome subunit beta (Trypanosoma cruzi) (UniProt O96673).
T3 sequence (whole entry): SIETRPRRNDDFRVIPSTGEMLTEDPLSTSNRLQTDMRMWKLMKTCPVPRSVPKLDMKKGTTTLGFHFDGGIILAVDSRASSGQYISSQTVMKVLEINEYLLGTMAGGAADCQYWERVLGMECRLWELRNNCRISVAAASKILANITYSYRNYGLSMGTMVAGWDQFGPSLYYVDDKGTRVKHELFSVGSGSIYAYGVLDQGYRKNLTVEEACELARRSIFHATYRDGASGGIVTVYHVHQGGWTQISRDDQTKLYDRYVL
In words: Trypanosoma cruzi proteasome chymotrypsin-like activity (TcProtChymo) assay. Note: in the data most compounds retested in dose-response had high values. Type of experiment: functional. As to conditions: 9.37 µM.

Experiment [8] is filed under the species Homo sapiens. In words: To identify inhibition of the IFN signalling (Jak-Stat) pathway via expression of an eGFP reporter gene under the control of an IFN-stimulated response element (ISRE) containing MxA promoter. In kind it is functional. The conditions noted are these: 30 µM. A general note: Reporter assays use an easily measured gene product as a stand-in for the process of interest.

The target in experiment [9] is T4, Tyrosyl-tRNA synthetase, putative (Trypanosoma cruzi (strain CL Brener)) (UniProt Q4DSP6).
T4 sequence (whole entry): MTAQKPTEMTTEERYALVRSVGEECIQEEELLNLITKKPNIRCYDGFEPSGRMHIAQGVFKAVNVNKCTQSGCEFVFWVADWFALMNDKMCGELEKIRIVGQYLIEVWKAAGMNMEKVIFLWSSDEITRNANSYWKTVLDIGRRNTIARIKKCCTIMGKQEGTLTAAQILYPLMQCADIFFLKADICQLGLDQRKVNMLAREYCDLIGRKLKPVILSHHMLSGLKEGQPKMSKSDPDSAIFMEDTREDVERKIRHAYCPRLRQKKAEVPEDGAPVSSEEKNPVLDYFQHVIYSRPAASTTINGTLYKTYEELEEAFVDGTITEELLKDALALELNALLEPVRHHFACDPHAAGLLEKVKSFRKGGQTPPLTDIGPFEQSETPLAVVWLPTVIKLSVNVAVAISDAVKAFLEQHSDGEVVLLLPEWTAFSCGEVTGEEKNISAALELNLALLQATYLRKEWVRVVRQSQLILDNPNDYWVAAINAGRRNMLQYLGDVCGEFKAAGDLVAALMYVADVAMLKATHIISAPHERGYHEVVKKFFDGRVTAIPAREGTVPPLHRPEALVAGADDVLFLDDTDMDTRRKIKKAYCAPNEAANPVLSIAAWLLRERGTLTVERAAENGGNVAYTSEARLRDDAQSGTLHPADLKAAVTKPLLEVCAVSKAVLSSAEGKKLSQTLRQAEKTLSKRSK
Put plainly: Trypanosoma cruzi tyrosyl tRNA synthetase (TcYRS) _High Tyrosine SOP. Note: in the data most compounds retested in dose-response had high values. The conditions noted are these: 30 µM. Type of experiment: functional.

For experiment [10], the target named is T4, Tyrosyl-tRNA synthetase, putative (Trypanosoma cruzi (strain CL Brener)). Put plainly: Trypanosoma cruzi tyrosyl tRNA synthetase (TcYRS) SOP. In kind it is functional. As to conditions: 30 µM.
Experiment [11] has as its target Chromo domain-containing protein 1 (Saccharomyces cerevisiae (strain ATCC 204508 / S288c) (Baker's yeast)) (UniProt P32657). Put plainly: ScCHD-1 Enzyme Inhibition Assay. Note: in the data most compounds retested in dose-response had high values. In kind it is functional. As to conditions: 30 µM.

Chain of Sialic acid-binding Ig-like lectin 9 (Homo sapiens) (Q9Y336 whole entry): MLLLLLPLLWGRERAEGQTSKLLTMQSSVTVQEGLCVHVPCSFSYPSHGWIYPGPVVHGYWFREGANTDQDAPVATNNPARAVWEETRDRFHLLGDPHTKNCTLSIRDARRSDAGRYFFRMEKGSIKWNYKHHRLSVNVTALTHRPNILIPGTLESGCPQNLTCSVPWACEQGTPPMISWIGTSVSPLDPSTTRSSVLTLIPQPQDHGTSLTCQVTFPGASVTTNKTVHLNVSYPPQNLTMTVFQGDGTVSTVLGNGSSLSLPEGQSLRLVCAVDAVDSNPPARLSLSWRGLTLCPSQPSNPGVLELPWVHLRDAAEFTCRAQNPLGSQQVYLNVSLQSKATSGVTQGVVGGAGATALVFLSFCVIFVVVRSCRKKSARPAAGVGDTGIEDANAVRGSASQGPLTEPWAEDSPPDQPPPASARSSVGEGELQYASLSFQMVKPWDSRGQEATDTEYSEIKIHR
Chain of Protein translocase subunit SecA (Escherichia coli (strain K12)) (P10408 whole entry): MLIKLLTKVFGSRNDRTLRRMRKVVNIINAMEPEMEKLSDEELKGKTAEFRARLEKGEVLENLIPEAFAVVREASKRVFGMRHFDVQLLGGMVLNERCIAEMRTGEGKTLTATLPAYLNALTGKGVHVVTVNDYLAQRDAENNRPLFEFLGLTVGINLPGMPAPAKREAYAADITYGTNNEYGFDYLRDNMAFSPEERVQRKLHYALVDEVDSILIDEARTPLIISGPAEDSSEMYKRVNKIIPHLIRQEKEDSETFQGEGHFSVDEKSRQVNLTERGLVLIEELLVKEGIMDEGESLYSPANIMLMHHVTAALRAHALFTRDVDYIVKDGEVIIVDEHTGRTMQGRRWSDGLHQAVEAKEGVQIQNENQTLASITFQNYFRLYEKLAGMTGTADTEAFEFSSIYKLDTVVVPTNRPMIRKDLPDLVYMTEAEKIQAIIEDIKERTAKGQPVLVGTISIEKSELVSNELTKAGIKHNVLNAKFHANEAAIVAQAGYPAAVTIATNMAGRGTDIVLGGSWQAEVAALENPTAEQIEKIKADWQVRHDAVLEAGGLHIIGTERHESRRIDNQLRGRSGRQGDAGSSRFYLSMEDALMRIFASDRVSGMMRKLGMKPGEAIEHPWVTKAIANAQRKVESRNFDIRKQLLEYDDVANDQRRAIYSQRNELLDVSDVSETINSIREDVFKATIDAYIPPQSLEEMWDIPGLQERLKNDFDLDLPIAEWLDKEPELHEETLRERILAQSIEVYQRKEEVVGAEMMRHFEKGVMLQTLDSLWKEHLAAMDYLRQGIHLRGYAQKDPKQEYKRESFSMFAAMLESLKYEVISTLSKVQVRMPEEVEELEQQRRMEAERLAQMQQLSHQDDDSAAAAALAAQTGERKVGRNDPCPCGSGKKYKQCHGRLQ
Chain of Chromo domain-containing protein 1 (Saccharomyces cerevisiae (strain ATCC 204508 / S288c) (Baker's yeast)) (P32657 whole entry, the tested form may be a part): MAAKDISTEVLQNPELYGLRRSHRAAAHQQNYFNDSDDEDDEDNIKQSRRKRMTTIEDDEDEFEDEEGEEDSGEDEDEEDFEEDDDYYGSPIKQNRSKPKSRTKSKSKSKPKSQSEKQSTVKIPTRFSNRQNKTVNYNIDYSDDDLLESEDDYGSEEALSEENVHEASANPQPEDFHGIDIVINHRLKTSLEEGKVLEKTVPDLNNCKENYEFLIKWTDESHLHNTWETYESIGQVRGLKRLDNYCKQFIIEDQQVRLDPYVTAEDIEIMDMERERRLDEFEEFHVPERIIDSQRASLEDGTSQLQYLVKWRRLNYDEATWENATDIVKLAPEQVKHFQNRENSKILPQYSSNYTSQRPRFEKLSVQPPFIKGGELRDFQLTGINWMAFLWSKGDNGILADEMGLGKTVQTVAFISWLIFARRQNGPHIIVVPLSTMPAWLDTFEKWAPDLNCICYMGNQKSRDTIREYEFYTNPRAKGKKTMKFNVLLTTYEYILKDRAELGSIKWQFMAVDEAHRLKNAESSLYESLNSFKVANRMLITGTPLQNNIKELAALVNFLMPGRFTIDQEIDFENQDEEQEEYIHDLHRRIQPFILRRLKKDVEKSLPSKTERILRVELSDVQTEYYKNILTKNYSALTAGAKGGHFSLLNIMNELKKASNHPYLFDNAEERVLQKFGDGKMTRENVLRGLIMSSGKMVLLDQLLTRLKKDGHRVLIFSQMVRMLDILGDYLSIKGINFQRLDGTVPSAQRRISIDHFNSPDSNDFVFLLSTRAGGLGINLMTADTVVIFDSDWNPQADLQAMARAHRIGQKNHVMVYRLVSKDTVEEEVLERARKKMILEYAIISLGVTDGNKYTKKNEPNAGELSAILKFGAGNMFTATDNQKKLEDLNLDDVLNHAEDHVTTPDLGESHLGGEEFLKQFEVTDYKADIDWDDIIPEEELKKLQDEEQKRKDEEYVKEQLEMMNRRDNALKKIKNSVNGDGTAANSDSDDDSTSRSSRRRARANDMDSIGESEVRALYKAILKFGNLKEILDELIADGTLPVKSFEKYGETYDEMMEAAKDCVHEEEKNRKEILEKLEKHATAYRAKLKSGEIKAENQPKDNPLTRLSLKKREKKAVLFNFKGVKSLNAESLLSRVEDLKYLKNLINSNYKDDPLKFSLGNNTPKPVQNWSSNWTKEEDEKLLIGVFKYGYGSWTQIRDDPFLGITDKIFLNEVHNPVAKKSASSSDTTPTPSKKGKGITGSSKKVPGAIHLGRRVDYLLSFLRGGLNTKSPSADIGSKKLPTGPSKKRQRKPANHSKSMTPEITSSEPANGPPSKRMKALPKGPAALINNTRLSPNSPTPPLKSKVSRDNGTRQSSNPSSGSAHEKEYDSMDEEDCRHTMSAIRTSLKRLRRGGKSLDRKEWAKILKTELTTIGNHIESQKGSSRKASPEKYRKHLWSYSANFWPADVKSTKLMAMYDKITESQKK

As for `Cc1nccc(-c2cccc(NCC(=O)N3CCc4sccc4C3)c2)n1`, the Percent Effect in experiment [1] is -1.56%; in experiment [2], 2.63%; in experiment [3], 49.8%; in experiment [4], -3.82%; in [5], 4.76%; in [6], -1.8%. Further, the Percent Effect is 6.68% in experiment [7]; -23.6% in [8]; 11.3% in experiment [9]; 30.9% in [10]; -8.23% in [11].
With `O=C(C1CCOCC1)N1C[C@@H]2[C@@H](C1)OCC(=O)N2Cc1ccncc1`, the Percent Effect in experiment [1] was -1.9%; in experiment [2] it was -2.74%; in [3], -1.14%; in [4], 7.63%; in experiment [5], 1.19%; in [6], -0.399%. The Percent Effect in experiment [7] is 4.2%; in [8] it was 2.13%; in [9] it was 2.08%; in experiment [10], -6.17%; in experiment [11], -1.66%.
With `CNCC(=O)N1CCC(c2ccnc(Nc3ccc(C)cn3)n2)C1` (stereo unspecified), the Percent Effect was -7.25% in experiment [1]; 17.6% in experiment [2]; 1.51% in [3]; 1.04% in experiment [4]; 2.37% in experiment [5]; -4.87% in [6]. For the same compound, the Percent Effect in experiment [7] was 17.9%; in experiment [8], -13.7%; in [9], 8.6%; in [10], 19.5%; in experiment [11], -16.1%.
On to `CC1(C)Cc2ccccc2-c2nc(NCCO)[nH]c(=O)c21`, for which the Percent Effect was -5.03% in [1]; 13.2% in experiment [2]; 56% in [3]; 4.58% in experiment [4]; -3.02% in experiment [5]; 3.55% in [6]. Further, the Percent Effect in experiment [7] was 20%; in [8], 31.2%; in experiment [9], 6.38%; in experiment [10] it was 13%; in [11], -12.3%.
For the compound `Cc1cc2c(=O)n3c(nc2s1)CCN(Cc1ccncc1)CC3`, the Percent Effect in experiment [1] was 2.21%; in experiment [2], 4.05%; in experiment [3] it was 13.8%; in [4] it was -10.1%; in experiment [5], -4.94%; in experiment [6], 5.8%. For the same compound, the Percent Effect in experiment [7] is 4.21%; in [8], 19.7%; in [9], 3.23%; in experiment [10], 9.09%; in experiment [11], -10.3%.
On to `c1nc2c(c(C3CC3)n1)CCN(Cc1ccoc1)CC2`, for which the Percent Effect in experiment [1] was 0.0846%; in experiment [2] it was 19.2%; in [3] it was -4.87%; in experiment [4], 5.4%; in [5], 5.56%; in experiment [6] it was -0.798%. The Percent Effect in experiment [7] is 6.59%; in experiment [8], 5.88%; in experiment [9], 8.33%; in [10], 23.5%; in experiment [11] it was -3.03%.
With `CC(C)c1n[nH]c(C2CN(C(=O)CCCn3cccn3)CCO2)n1` (stereo unspecified), the Percent Effect in experiment [1] was 0.0152%; in experiment [2], -6.94%; in [3], -4.76%; in experiment [4], -7.03%; in experiment [5] it was -2.43%; in experiment [6], 2.21%. For the same compound, the Percent Effect is 11.6% in experiment [7]; -1.34% in [8]; -1.05% in [9]; 0% in [10]; 0.954% in experiment [11].
With `CC(=O)N1CCC(c2cncc(Oc3ccccc3)n2)CC1`, the Percent Effect is -10% in experiment [1]; 0% in experiment [2]; 9.22% in experiment [3]; -2.36% in experiment [4]; -4.33% in [5]; -1.17% in experiment [6]. Besides, the Percent Effect in experiment [7] was 8.19%; in [8], 14%; in [9], -1.06%; in experiment [10] it was 3.85%; in experiment [11] it was -3.75%.
Regarding `CCc1nccn1C1CCCN(C(=O)c2cnn(C)c2C2CC2)C1` (stereo unspecified), the Percent Effect in experiment [1] is -5.61%; in experiment [2], 8.11%; in [3], -0.679%; in [4], 1.6%; in experiment [5] it was -6.51%; in [6], -4.41%. Also, the Percent Effect in experiment [7] was 6.49%; in [8] it was 23.9%; in experiment [9] it was 3.45%; in experiment [10], 6.17%; in [11] it was -2.99%.
As for `CCc1nccn1C1CCCN(C(=O)c2ccc3nncn3c2)C1` (stereo unspecified), the Percent Effect is -5.07% in experiment [1]; 7.79% in [2]; -4.63% in experiment [3]; 9.34% in [4]; 5.06% in [5]; -1.78% in [6]. Moreover, the Percent Effect in experiment [7] is 2.03%; in experiment [8], 9.22%; in experiment [9], 6.8%; in [10], 19.5%; in experiment [11], -7.6%.
As to `Cn1c(CC2CCS(=O)(=O)C2)nnc1SCCOc1ccccc1F` (stereo unspecified), the Percent Effect in [1] is -0.675%; in [2], 2.7%; in [3], 2.63%; in experiment [4], 12.8%; in [5], 2.64%; in experiment [6], 30.5%. In addition, the Percent Effect in experiment [7] is 2.15%; in [8], -9.3%; in experiment [9], -2.15%; in experiment [10], 6.17%; in experiment [11], -9.15%.
